Screening data from PubChem.
The list is not random: actives were taken first. Their share in the collection is about 8%.
MCF10A rereplic: induces DNA re-replication in MCF 10a normal breast cells; MCF 10A DNA re-replication, Hoechst nuclear intensity, 48 h; Potency, µM (top dose mostly 46.1 µM), inactives show at the highest dose activity, positive = re-replication, usual class: activators; actives 2.9% (n = 350,000); further: % of control where 0% means no effect; nearly all actives have a fitted effect of over 50% in size
HT1080-NT tox: kills 2HG-producing HT-1080-NT fibrosarcoma cells; Potency, µM (titrated, usually from 46.1 µM), for the others: top-dose activity, negative = less viability, actives largely listed as cytotoxic; actives 1.6% (n = 360,000); HT-1080-NT fibrosarcoma viability, CellTiter-Glo ATP luminescence, 48 h; AID 686970;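 further: NT is the 2HG producing partner of a matched IDH1 knockdown line; 0% = DMSO-treated cells and -100% = media-only wells without cells; nearly all actives have a fitted effect of over 55% in size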
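HT-1080-NT; 750 cells/well; 5% FBS RPMI; 48 h compound, 37 degrees C; CellTiter-Glo luminescence; curve fitting and curve-class assignment.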
SW480 rerep: DNA re-replication induction in SW480 cells; SW480 DNA re-replication, Hoechst DNA content imaging, 48 h; Potency, µM (top dose mostly 46.1 µM), for the others: at the highest dose re-replication activation, actives largely listed as activators; actives 1.8% (n = 340,000); AID 624297; further: % of control where 0% means no effect; nearly all actives have a fitted effect of over 55% in size
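SW480 cells exposed to compounds for 48 hr at 37 C, 5% CO2, then Hoechst-stained 40 min. Nuclear DNA content imaged by fluorescence scanning (405 nm excitation, 500-530 nm emission); re-replication scored as increased high-intensity nuclei.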
KB-3-1 tox: kills parental KB-3-1 adenocarcinoma cells. KB-3-1 viability, CellTiter-Glo ATP luminescence, 72 h. Potency, µM (top dose mostly 46.1 µM), usual class: cytotoxic. actives 1.4% (n = 400,000); further: on the % scale 0 is the no-effect control and ±100 the full control effect; nearly all actives have a fitted effect of over 60% in size
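Cytotoxicity measured as CellTiter-Glo luminescence after 72 h at 37 C. Compound titrations were pinned onto drug-naive KB-3-1 parental adenocarcinoma cells grown in DMEM with 10% FBS, and normalized data fitted to concentration-response curves.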
HT1080 IDH1KD tx: toxicity to HT-1080 IDH1 knockdown cells (counter line); HT-1080 IDH1 knockdown viability, ATP luminescence, 48 h; Potency, µM (top dose mostly 46.1 µM), for inactives: top-dose activity, negative = toxicity, usual class: cytotoxic; actives 2% (n = 360,000);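 further: 0% = DMSO wells and -100% = cell-free medium wells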
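IDH1KD HT-1080 cells, 750/well, RPMI + 5% FBS; compound pinned after 2 h settling; 48 h, 37 °C; CellTiter-Glo luminescence; % activity normalised to DMSO and no-cell wells; curves fitted, classed by r2 and efficacy.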
KB-V1 MDR tox: KB-V1 MDR subline cytotoxicity | KB-V1 MDR cells viability, CellTiter-Glo, 72 h | Potency, µM (titrated, usually from 46.1 µM), actives largely listed as cytotoxic | actives 3.4% (n = 400,000); further: on the % scale 0 is the no-effect control and ±100 the full control effect; nearly all actives have a fitted effect of over 60% in size
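Following 72 h at 37 degrees C with compound, KB-V1 cell viability was read by CellTiter-Glo luminescence, medium being phenol-red-free DMEM plus 10% FBS; concentration-response parameters came from normalized, curve-fitted qHTS data.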
* marks the source's active call; other numbers are inactive results; i = inactive; ? = inconclusive; nt = no result given. The call rests on the fitted dose curve; in most records, active means well fitted curve in the direction sought with a large enough effect; inconclusive means small, poorly fitted or top-dose-only effect, or another doubt; inactive means no such curve, though single readings can be large; an effect the other way counts as inactive or inconclusive. Potency means the concentration at half of the fitted maximal effect.

SMILES | MCF10A rereplic | HT1080-NT tox | SW480 rerep | KB-3-1 tox | HT1080 IDH1KD tx | KB-V1 MDR tox
O=C(CCCCCn1c(=S)[nH]c2cc3c(cc2c1=O)OCO3)N1CCN(C2CCCCC2)CC1 | ? | -4% | ? | i | 0% | 21µM*
CCc1ccc(N2C=C(C(=O)OC)C(c3ccc(OC)cc3)C(C#N)=C2N)cc1 (centres undefined) | nt | ? | nt | ? | ? | 18µM*
Cc1sc2nc(SCc3nnc(-c4cccs4)o3)n(C3CCCC3)c(=O)c2c1C | ? | 0% | 15% | i | -3% | 21µM*
Cc1ccc(NS(=O)(=O)c2cc3c(cc2N2CCC2)NC(=O)CC3)cc1C | nt | nt | nt | i | nt | i
COc1ccc(-c2nnn(CC(=O)N(C3CCCC3)C(C)C(=O)NC3CCCC3)n2)cc1OC (centres undefined) | 1% | 6% | -1% | i | 6% | i
COC(=O)c1sc2ccccc2c1-n1cccc1C(=O)C(=O)Nc1ccc(F)cc1 | -1% | -3% | -1% | i | -1% | i
CCCCCN1C(C(=O)c2ccccc2)=C(NC(=O)c2ccccc2Cl)c2ccccc2S1(=O)=O | nt | nt | nt | ? | nt | i
CCOC(=O)c1cc2c(=O)n3cccc(C)c3nc2n(CCCOC)c1=NC(=O)c1cccnc1 | 22% | 9% | 16% | i | 12% | 12µM*
COc1ccc2ccccc2c1/C=N\NC(=O)c1cccnc1 | 18µM* | -2% | 3.7µM* | i | -15% | i
N#Cc1cc2c(=O)n3ccccc3nc2n(CCCn2ccnc2)c1=N | 9.2µM* | -7% | 15µM* | i | -1% | i
COc1ccc(-c2cc(C3CC3)nc3sc(C#N)c(N)c23)cc1 | 3.7µM* | -16% | 13µM* | i | -19% | i
CCc1cccc(NC(=O)CCNS(=O)(=O)c2ccc3c(c2)CCN3C(C)=O)c1 | nt | nt | nt | i | nt | i
CCOc1ccc(CCNC(=O)Cn2nnc(-c3ccc(C(F)(F)F)cc3)n2)cc1OCC | nt | nt | nt | i | nt | i
CC1(C)CC(N2CCCC2)=CC(=[N+]2CCCCCC2)C1 | -2% | ? | -1% | ? | 12µM* | i
CC1CCN(S(=O)(=O)c2ccc3c(ccc(=O)n3CC(=O)Nc3cccc(F)c3)c2)CC1 | nt | nt | nt | i | nt | ?
COc1ccccc1-c1ncn(Cc2cccc(-c3ccccc3)c2)c1-c1cc(C)cc(C)c1 | nt | ? | nt | ? | ? | 16µM*
Cc1cccc(N2CCN(S(=O)(=O)c3ccc(F)c(C(=O)Nc4ccc(C(C)C)cc4)c3)CC2)c1C | nt | nt | nt | i | nt | i
CCn1cc(S(=O)(=O)c2ccc(C)cc2C)c(=O)c2cc(F)c(N3CCCC3)cc21 | nt | nt | nt | i | nt | i
Cn1cc(S(=O)(=O)N2CCCCCC2)cc1C(=O)Nc1ccccc1F | nt | nt | nt | i | nt | i
N#CCCN(Cc1cccnc1)S(=O)(=O)c1ccc2ccccc2c1 | -3% | 1% | -4% | i | 1% | 23µM*
O=C(Nc1nc(-c2ccc(S(=O)(=O)N3CCCCCC3)cc2)cs1)c1ccccc1 | 10% | -11% | -3% | i | -16% | i
CCc1ccccc1NC(=O)Cn1c(=O)n(CCc2ccccc2)c(=O)c2sc3ccccc3c21 | nt | nt | nt | i | nt | i
COc1cccc(C(=O)Nc2c(C(=O)NC(C)(C)C)oc3ccccc23)c1 | nt | nt | nt | i | nt | i
CC(=O)Nc1ccc(S(=O)(=O)NCCOc2ccc(Cl)cc2C)cc1 | -12% | -26% | 5% | 8.2µM* | -15% | i
CCOC(=O)C1=C(C)NC(=S)N(C(C)=O)C1c1ccc(OC)c(OC)c1 (centres undefined) | ? | ? | -2% | i | ? | i
CCCCC#Cc1cncc(C(=O)NN)c1 | 7% | -11% | ? | i | -19% | i
Cc1cc(NC(=O)CCN2C(=O)/C(=C\c3ccccc3)SC2=S)no1 | -4% | -2% | -21% | i | 0% | i
CCOC(=O)c1c(N)n(-c2ccc(Cl)c(Cl)c2)c2nc3ccccc3nc12 | nt | nt | nt | i | nt | ?
Cc1ccc(S(=O)(=O)c2ncccc2[N+](=O)[O-])cc1 | 5.8µM* | 9.2µM* | 12µM* | ? | 23µM* | ?
Cc1cc(C)c(C)c(S(=O)(=O)NCC(=O)NCc2ccco2)c1C | -3% | 13% | ? | i | 19% | 18µM*
